The list is not random: actives were taken first. Their share in the collection is about 3.6%.
AmpC inh detg: blocks E. coli AmpC beta-lactamase in detergent assay | P00811 | AmpC hydrolysis of nitrocefin, absorbance 480 nm, 0.01% Triton | Potency, µM (titrated, usually from 114 µM), for the others: at the highest dose activity change, negative = inhibition, most hits filed as inhibitors | 0.041% of 370,000 active;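 note: 0% = no-compound wells and -100% = no-enzyme wells; nearly all actives have a fitted effect of over 25% in size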
Target sequence (P00811 whole entry, looked up): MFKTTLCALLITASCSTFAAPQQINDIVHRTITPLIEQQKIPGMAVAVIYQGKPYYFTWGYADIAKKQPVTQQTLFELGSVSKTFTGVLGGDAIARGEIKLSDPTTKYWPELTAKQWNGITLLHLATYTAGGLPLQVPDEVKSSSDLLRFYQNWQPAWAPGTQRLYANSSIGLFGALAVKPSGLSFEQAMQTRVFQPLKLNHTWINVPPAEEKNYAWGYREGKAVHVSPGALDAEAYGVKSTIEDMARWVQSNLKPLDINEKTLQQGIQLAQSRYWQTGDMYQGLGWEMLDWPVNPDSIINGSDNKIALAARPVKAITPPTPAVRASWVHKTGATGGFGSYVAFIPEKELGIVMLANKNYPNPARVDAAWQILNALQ
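20 mM phosphate pH 7.0 + 0.01% (detergent screen) or 0.0001% Triton X-100; 5.3 nM AmpC reagent; cpd preinc 15 min RT; nitrocefin (800 uM stock) to start; A480 q20 s × 4 min; Activity was normalised to no-enzyme and no-compound control wells.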
AmpC inh no detg: blocks E. coli AmpC beta-lactamase in detergent-free assay; P00811; AmpC nitrocefin hydrolysis, absorbance 480 nm, 0.0001% Triton; Potency, µM (doses to about 57.1 µM), without a hit: top-dose activity change, negative = inhibition, actives largely listed as inhibitors; 0.52% of 330,000 active; AID 485341;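 note: plate controls were no compound for no effect and no enzyme for full effect; nearly all actives have a fitted effect of over 20% in size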
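AmpC (5.3 nM in the dispensed reagent) in 20 mM phosphate pH 7.0 with 0.01% (detergent screen) or 0.0001% Triton X-100 was preincubated with compounds for 15 min at room temperature. Nitrocefin was then added from an 800 uM solution, and hydrolysis was followed at 480 nm.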
Sm TGR block: blocks Schistosoma mansoni thioredoxin glutathione reductase; Potency, µM (highest dose often 114 µM), for the others: at the top dose activity change, negative = inhibition, actives largely listed as inhibitors; purified TGR, DTNB reduction, TNB absorbance 405 nm; 3% of 360,000 active; note: nearly all actives have a fitted effect of over 60% in size
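First, TGR (20 nM dispensed) and NADPH were mixed with compound. Second, a 15 min room-temperature incubation followed. Third, further NADPH and then DTNB were added to start the reaction. Finally, TNB absorbance was monitored kinetically.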
FBPA Giardia inh: Giardia lamblia aldolase inhibition; Potency, µM (titrated, usually from 59.6 µM), inactives show at the top dose activity, negative = inhibition, actives largely listed as inhibitors; A8B2U2; 0.71% of 290,000 active; purified Giardia FBPA; AID 2451; note: nearly all actives have a fitted effect of over 55% in size
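Giardia FBPA (40 nM reagent) was preincubated 10 min at RT with compound (up to 57.5 uM final), then substrate plus GAPDH/TPI/NAD/arsenate coupling system with diaphorase/resazurin was added; resorufin fluorescence (525/598 nm) was read after 20 min.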
* = called active by the depositor; u = inconclusive; x = no result shown; ! = not confirmed by another sample; [ ] = remark or other dose. Calls come from the whole dose curve; as a rule, active = well fitted curve in the direction sought with a large enough effect; inconclusive = small, poorly fitted or top-dose-only effect, or another doubt; inactive = no such curve, though single readings can be large; an effect the other way counts as inactive or inconclusive. Unless noted, % is set by controls: 0 for no effect and ±100 for the full control effect; potency is the fitted concentration of half-maximal effect.

SMILES	AmpC inh detg	AmpC inh no detg	Sm TGR block	FBPA Giardia inh
CCCCc1nc2c(c3c1C[C@H](C)OC3)CN(S(=O)(=O)c1ccc(Cl)c3nonc13)CC2	x	x	x	4%[12.9 µM]
O=C(COC(=O)c1cnccn1)c1ccc(Cl)c([N+](=O)[O-])c1	1%	-17%	40µM*	-4%
CCc1nnc(NS(=O)(=O)c2ccc(NC(=S)NC(=O)c3ccncc3)cc2)s1	-1%	-10%	20µM*	2%
CCCCn1c(-c2ccco2)nc2ccccc2c1=O	4%	-7%	56µM*	1%
C=CCSc1nc(-c2ccc(OC)cc2)c(C#N)c(=O)n1CC=C	-9%	-16%	36%	9%
CCN(CC)c1ccc(N=Cc2ccccc2[N+](=O)[O-])cc1	u	-23%	u	u
O=C(COc1ccc(Cl)cc1Cl)NCc1ccco1	-12%	-25%	0%	-1%
CC(=O)N1CCN(C(=O)c2ccc(-c3cccc(C(F)(F)F)c3)o2)CC1	u	50%	32µM*	x
O=c1c(Cc2ccccc2)c(O)c2cccc3c4c(n1c23)CCCC4	0%	7.9µM*	-12%	0%
OC(C#CCN1CCCC1)(c1ccccc1)c1cccnc1 (stereo unspecified)	-4%	-27%	32µM*	u
CC(C)N1CCC(=NNc2ccc(S(=O)(=O)N3CCOCC3)cc2[N+](=O)[O-])CC1	u	4%	35µM*	1%
C=CCNC(=S)Nc1sc2c(c1C(N)=O)CCCC2	-1%	-37%	1%	u
COc1ccc(N2C(=O)NC(=O)/C(=C\c3ccc([N+](=O)[O-])s3)C2=O)cc1	1%	-54%	7.9µM*	u
COc1ccccc1N1C(=O)NC(=O)/C(=C/c2ccc([N+](=O)[O-])s2)C1=O	-1%	-27%	5.6µM*	u
COc1ccc(S(=O)(=O)NCc2ccc3c(c2)CCN3C(C)=O)cc1OC	16%	x	2%	x
COCCCNC(=S)NC1CC2CCCC(C1)N2Cc1ccco1 (stereo unspecified)	3%	1.8µM*	0%	2%
CCOC(=O)N1CCC(NC(=O)c2cc(C(=O)NC3CCCC3)ccc2CO)CC1	u	0.71µM*	4%	4%
O=c1/c(=C\c2cc([N+](=O)[O-])cc([N+](=O)[O-])c2O)sc2nc3ccccc3n12	u	-46%	-2%	16µM*
COc1ccc(CC(=O)Nc2c3c(nn2C(C)(C)C)CS(=O)(=O)C3)cc1OC	3%	-4%	35µM*	x
CC(C)c1ccc(CNc2ccc3c(c2)ncn3C)cc1	3%	21%	5%	15%
CN(C)c1nnnn1-c1ccc(Oc2ncc(C(F)(F)F)cc2Cl)cc1	-7%	130%	-4%	0%
Cc1nnc(NC(=O)c2ccc(F)c(S(=O)(=O)N3CCCCC3)c2)s1	-11%	-7%	4%	-4%
Cc1ccc(C(=O)NC(=S)Nc2ccc(S(=O)(=O)N3CCN(C)CC3)cc2)cc1	u	75%	28µM*	-17%
Cc1nc(N2CCCC2)ncc1C(=O)N1CCN(c2ccc(Cl)cc2)CC1	9%	x	2%	x
Fc1ccc(Br)cc1C1C=C(c2cccnc2)Nc2ncnn21 (stereo unspecified)	-14%	-23%	26%	-24%
SMILES	AmpC inh detg	AmpC inh no detg	Sm TGR block	FBPA Giardia inh
ClCc1cc2ccccc2nc1Cl	-7%	-21%	32µM*	-8%
Cc1ccc(C)c(Cn2c(=O)n(-c3ccc(CC(=O)NCc4ccco4)cc3)c(=O)c3sccc32)c1	u	11µM*	-19%	1%
NC(=O)c1cc([N+](=O)[O-])ccc1NCc1ccc(N)cc1	-12%	-19%	-5%	x
CCC(=O)Oc1ccc2c(c1)O/C(=C\c1ccco1)C2=O	3%	-28%	11µM*	2%
O=C(Nc1ccccc1)c1ccc(NCc2ccco2)c(S(=O)(=O)N2CCOCC2)c1	-1%	u	32µM*	-6%
CCOc1ccc(N(C)S(=O)(=O)c2c(C(=O)N3CCC(C)CC3)c(C)n(C)c2C)cc1	2%	x	2%	x
COCCN(CCOC)Cc1c(O)ccc2c1O/C(=C\c1ccco1)C2=O	-9%	-19%	3.5µM*	u
CC1CCC2C(=O)N(c3ccc(Cc4ccncc4)cc3)C(=O)C2C1 (stereo unspecified)	6%	7%	9%	8%
CCOC(=O)C1CCN(CC(=O)c2c(C)[nH]c3ccccc23)CC1	3%	-16%	35µM*	0%
COc1ccc(OC)c(/C(C)=N/Nc2ccc(C(=O)O)cc2)c1	5%	-31%	-18%	17%
CCOc1ccc(-c2nnc(NC(=O)Cc3cc(OC)c(OC)c(OC)c3)o2)cc1	0%	-9%	20%	5%
CCN(CC(=O)Nc1c(F)cccc1F)C(=O)c1ccc(N2CCOCC2)c([N+](=O)[O-])c1	9%	2%	45µM*	x
